Data published in PubChem BioAssay (EPA / NIEHS).
Records with an inconclusive call do not appear. The source made the active and inactive calls. The calls were made as follows, unless noted: active = hit-call score of the fitted dose curve at least 0.9, where 1 is the maximum; inconclusive = response in the unintended direction; inactive = score below 0.9.

Assay: CEETOX_H295R_MTT_cell_viability: Viability Assessment in the CeeTox HT-H295R MTT Assay (AID 2283718; active = hit-call score of the fitted dose curve at least 0.9, where 1 is the maximum; inactive = score below 0.9;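 as to AC50: curve fitted both ways so AC50 may mark viability loss or gain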)
In short: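 Human H295R adrenal cells, prestimulated 48 h with 10 uM forskolin, were exposed 48 h to chemicals in 0.1% DMSO. Viability was measured in the same wells by MTT (0.5 mg/ml, 4 h, 37 C), absorbance 570/650 nm, as percent of controls.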
For NC(=O)Nc1ccc(Cl)cc1, the outcome was “inactive”. With CC1COc2ccccc2N1C(=O)C(Cl)Cl (stereo not drawn) the AC50 was 4.9 µM (active). In the case of c1ccc(CCCc2ccccn2)cc1, the outcome is reported as “inactive”. For CC1CC(OC(=O)c2ccccc2O)CC(C)(C)C1 (stereo not drawn), the outcome was “inactive”.

Assay: ACEA_AR_agonist_AUC_viability: ACEA Biosciences xCELLigence Real-Time Cell Analysis on Androgen Receptor Agonism for Viability (AID 2283775);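 as to AC50: viability read 80 hours after compound addition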
In short: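 22Rv1 cells; impedance growth kinetics; 8-pt 1:4 dilutions from 100 uM top final, ≤0.5% DMSO; n = 2; 80 h read; AUC viability, loss-of-signal vs DMSO.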
For CC(C)(C)C(=O)c1ccccc1, the outcome was “inactive”. With Cc1ccc(S)cc1 the outcome was “inactive”. For CCN(CC)c1ccc(C(=C2C=CC(=[N+](CC)CC)C=C2)c2ccc(S(=O)(=O)O)cc2S(=O)(=O)[O-])cc1, the outcome was “inactive”. With CCCCCCCCCCCCCCCCCC(=O)OCC(CC)CCCC (stereo not drawn) the outcome was “inactive”. In the case of C=C(C)C(=O)O, the outcome is reported as “inactive”. In the case of CC1(C)[C@@H]2CC[C@@]1(C)[C@H](O)C2, the outcome is reported as “inactive”. In the case of COc1c(Cl)c(Cl)c(Cl)c(Cl)c1Cl, the outcome is reported as “inactive”. With CCCCCCCCCCC(CO)CCCCCCCC (stereo not drawn) the AC50 was 9.96 µM (active). For O=C1C(c2[nH]c3ccc(S(=O)(=O)O)cc3c2O)=Nc2ccc(S(=O)(=O)O)cc21, the outcome was “inactive”. In the case of CC(C)CCCCCCCOC(=O)c1ccc(C(=O)OCCCCCCCC(C)C)c(C(=O)OCCCCCCCC(C)C)c1, the outcome is reported as “inactive”. In the case of NC(=O)Nc1ccc(Cl)cc1, the outcome is reported as “inactive”. With CC1COc2ccccc2N1C(=O)C(Cl)Cl (stereo not drawn) the AC50 was 2.33 µM (active). With C=CC(C)(O)CCC=C(C)CCC=C(C)C (stereo not drawn) the outcome was “inactive”. For O=C[C@@H](O)[C@H](O)[C@H](O)CO, the outcome was “inactive”. For CC(C)C[C@H]1C(=O)N2CCC[C@H]2[C@]2(O)O[C@](NC(=O)[C@@H]3C=C4c5cccc6[nH]c(Br)c(c56)C[C@H]4N(C)C3)(C(C)C)C(=O)N12, the outcome was “inactive”. For CCCCCCCCCC=O, the outcome was “inactive”. With NCCCN1CCOCC1 the outcome was “inactive”. With CC(=O)C=CC1=C(C)CCCC1(C)C the outcome was “inactive”. With c1ccc(CCCc2ccccn2)cc1 the outcome was “inactive”. With CCCOCC(C)O (stereo not drawn) the outcome was “inactive”. For CCCCCC(CO)CCC (stereo not drawn), the outcome was “inactive”. In the case of CCCCC(CC)COC(=O)/C=C\C(=O)OCC(CC)CCCC (stereo not drawn), the outcome is reported as “inactive”. For CCCCCCCCCCN, the outcome was “inactive”. In the case of CCCCCCCCC, the outcome is reported as “inactive”. In the case of CCCCCCCCCCCCN, the outcome is reported as “inactive”.

Assay: ACEA_AR_antagonist_AUC_viability: ACEA Biosciences xCELLigence Real-Time Cell Analysis on Androgen Receptor Antagonism for Viability (AID 2283776);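 also: 22Rv1 human prostate cancer cells growing on impedance electrode plates; area under impedance growth curve at 80 h after dosing as viability; hits lower the growth signal relative to DMSO meaning cytotoxicity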
In short: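 Viability endpoint from label-free cell-index monitoring: 22Rv1 cultures treated with an eight-point 1:4 dilution series starting at 100 uM final, AUC at 80 h fitted against DMSO.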
With CCCCCCCCCCCCCCCCCC(=O)OCC(CC)CCCC (stereo not drawn) the outcome was “inactive”. For C=C(C)C(=O)O, the outcome was “inactive”. For CC1(C)[C@@H]2CC[C@@]1(C)[C@H](O)C2, the outcome was “inactive”. In the case of CC(C)CCCCCCCOC(=O)c1ccc(C(=O)OCCCCCCCC(C)C)c(C(=O)OCCCCCCCC(C)C)c1, the outcome is reported as “inactive”. For CC1COc2ccccc2N1C(=O)C(Cl)Cl (stereo not drawn), the AC50 was 4.63 µM (active). In the case of O=C[C@@H](O)[C@H](O)[C@H](O)CO, the outcome is reported as “inactive”. With CC(C)C[C@H]1C(=O)N2CCC[C@H]2[C@]2(O)O[C@](NC(=O)[C@@H]3C=C4c5cccc6[nH]c(Br)c(c56)C[C@H]4N(C)C3)(C(C)C)C(=O)N12 the outcome was “inactive”. For NCCCN1CCOCC1, the outcome was “inactive”. In the case of CC1CC(OC(=O)c2ccccc2O)CC(C)(C)C1 (stereo not drawn), the outcome is reported as “inactive”.
